From ChEMBL document CHEMBL3988442, “University of Dundee, Small-Polar-MMV Screening Library” (2021) come the findings set out here.

Hit rate of the full screen: of about 48,000 compounds, about 13,000 (27%) showed an effect of 50% or more. The list shows a part of the results.

For this assay, the system named is Wolbachia pipientis. Description: Anti-Wolbachia Cell-Based Screen. On the set-up: scale not given: in the data most compounds retested in dose-response had high values. Format: functional. The note with it: 5 µM.
In the case of `O=C(O)C(F)(F)F.O=C(O)C(F)(F)F.O=C(O)C(F)(F)F.c1cc(CN2CCO[C@H]3[C@H](OCCN4CCCC4)CC[C@@H]32)ccn1`, the “Percent Effect” value worked out at 104.9%.

As to `NCC1(c2cccc(C(F)(F)F)c2)CCCCC1`, the “Percent Effect” value is listed as -7.297%.

With `COCCN1CCN(Cc2ccncc2)c2ncccc2C1.O=C(O)C(F)(F)F.O=C(O)C(F)(F)F.O=C(O)C(F)(F)F`, the “Percent Effect” value is recorded as -7.245%.

On to `O=C1CSC(c2ccc3c(c2)OCO3)c2cn[nH]c2N1` (centres undefined), for which the “Percent Effect” value was 128%.

For `Cc1nc(CN2C[C@@H]3OCCN(c4ncc(F)cn4)[C@@H]3C2)cs1`, the “Percent Effect” value turned out to be -23.28%.

On to `CN(C)c1ncc2c(n1)C1(CCN(CC3CC3)C1)COC2.O=C(O)C(F)(F)F` (centres undefined), for which the “Percent Effect” value is reported as -11.31%.

`O=C(O)C(F)(F)F.O=C(O)C(F)(F)F.c1cncc(COCC2CC[C@H]3[C@H]2OCCN3Cc2ccoc2)c1` (some centres undefined): the “Percent Effect” value is recorded as 109.4%.

Turning to `O=C(O)C(F)(F)F.c1cnc(N2C[C@H]3CCN(Cc4ccncc4)C[C@H]3C2)nc1`, the “Percent Effect” value amounted to 87.9%.

Take `COCCN1C[C@@H](C)[C@@]2(COCCN(C(=O)c3ccno3)C2)C1.O=C(O)C(F)(F)F`: the “Percent Effect” value was 2.349%.

For the molecule `C/C(=C\c1ccco1)CN(C)C(C)Cc1ccccn1` (centres undefined), the “Percent Effect” value was found to be -10.17%.

As to `Fc1cnc(N2CCO[C@H]3CN(CC4CCOC4)C[C@H]32)nc1` (some centres undefined), the “Percent Effect” value is 71.68%.

Consider `Cc1nocc1C(=O)N1CCOC2(COCCN(C(C)C)C2)C1.O=C(O)C(F)(F)F` (centres undefined), for which the “Percent Effect” value is reported as 91.68%.

For the molecule `COCCO[C@H]1COCCN(C2CCN(C)CC2)C1`, the “Percent Effect” value is -1.205%.

Regarding `Cc1ccc2c(c1)C(NC1CC1)CC21CCNCC1.Cl` (centres undefined), the “Percent Effect” value turned out to be 121%.

On to `CNC(=O)CN1CCOCC2(CCCN(Cc3cccnc3)C2)C1.O=C(O)C(F)(F)F.O=C(O)C(F)(F)F.O=C(O)C(F)(F)F` (centres undefined), for which the “Percent Effect” value is listed as -4.883%.

With `COc1ccc(CCNCc2ccco2)cc1OC`, the “Percent Effect” value is listed as -22.25%.

As to `O=C(O)C(F)(F)F.O=C(O)C(F)(F)F.c1cnc(N2CCO[C@H]3CN(Cc4ccsc4)C[C@H]32)nc1`, the “Percent Effect” value is 14.83%.

On to `Cc1ccc(N2C[C@@H]3OCCN(CC4CC4)[C@@H]3C2)nn1.O=C(O)C(F)(F)F`, for which the “Percent Effect” value was determined as 101.4%.

In the case of `CN(C)C(=O)CN1C[C@@H]2OCCN(c3ncc(F)cn3)[C@@H]2C1`, the “Percent Effect” value worked out at 104.1%.

For `CNC(=O)c1ccc2c(c1)C1(CCN(CC(C)C)CC1)C(=O)N2.O=C(O)C(F)(F)F`, the “Percent Effect” value is recorded as -7.062%.

Consider `Cc1ccccc1CNC(Cn1cncn1)c1ccccc1` (centres undefined), for which the “Percent Effect” value is listed as 16.93%.

For the molecule `CCS(=O)(=O)N1CCN(CCOC)c2ncccc2C1`, the “Percent Effect” value came to 117.1%.

With `CN(C)C(=O)[C@H]1CC[C@@H]2[C@@H](CCN2Cc2ccccn2)O1.O=C(O)C(F)(F)F.O=C(O)C(F)(F)F`, the “Percent Effect” value is 1.437%.

For `O=C(Cc1csc(-c2ccco2)n1)N1CCN(CCO)CC1`, the “Percent Effect” value is 5.506%.

Regarding `CN(C)[C@@H]1CN(C(=O)COc2cccc(F)c2)C[C@H]1O`, the “Percent Effect” value was determined as 81.08%.

Consider `CN(C)C(=O)CN1CC=C(c2cnn(Cc3ccccc3)c2)CC1`, for which the “Percent Effect” value was found to be 99.64%.

Take `CC(C)c1nc(CC(=O)N2CCN(C)CC2c2ccccc2)cs1` (centres undefined): the “Percent Effect” value is recorded as 13.34%.

For `O=C(O)C(F)(F)F.O=C(O)C(F)(F)F.O=C(O)C(F)(F)F.c1ccc(CN2CCO[C@H]3[C@H](OCCN4CCCC4)CC[C@@H]32)nc1`, the “Percent Effect” value is -22.42%.

Turning to `COCCN1CCN(c2cc(OC)ncn2)Cc2ccc(C)nc21`, the “Percent Effect” value is recorded as 108.6%.

Consider `Cc1cccc(CO[C@@H]2CC[C@H]3[C@H]2OCCN3Cc2ccsc2)n1.O=C(O)C(F)(F)F.O=C(O)C(F)(F)F`, for which the “Percent Effect” value was -22.6%.

On to `O=C(NCc1cccnc1)C1=NOC2(CCCN(CCO)C2)C1` (centres undefined), for which the “Percent Effect” value is 6.778%.

`Cc1cc(CN2C[C@H]3CC[C@@H]2CN(Cc2[nH]cnc2C)C3)on1`: the “Percent Effect” value was found to be 1.495%.

For the molecule `Cc1cc(CN2C[C@@H]3CCCO[C@@H]3[C@H](N(C)C(C)C)C2)no1.O=C(O)C(F)(F)F.O=C(O)C(F)(F)F`, the “Percent Effect” value is -6.146%.

With `O=C(O)C(F)(F)F.O=C(O)C(F)(F)F.O=C1[C@H]2CN(Cc3ccoc3)C[C@H]2CN1Cc1cccnc1`, the “Percent Effect” value is listed as -13.37%.

For the molecule `COCCN1C[C@@H](C)[C@@]2(COCCN(C(=O)c3ccncc3)C2)C1.O=C(O)C(F)(F)F.O=C(O)C(F)(F)F`, the “Percent Effect” value turned out to be 2.912%.

With `O=C(O)C(F)(F)F.O=C(O)C(F)(F)F.c1cncc(COC[C@H]2CC[C@H]3[C@H](CCN3Cc3nccs3)O2)c1`, the “Percent Effect” value is 8.415%.

For `COc1ncccc1CN1C[C@@H]2COC[C@]2(COCC2CC2)C1.O=C(O)C(F)(F)F.O=C(O)C(F)(F)F`, the “Percent Effect” value is recorded as 12.64%.

`CNC(=O)[C@H]1C[C@H]2OCC[C@H]2N(CC2CC2)C1.O=C(O)C(F)(F)F`: the “Percent Effect” value is listed as -3.474%.

`CCC(O)Cn1cc(C2=CCN(Cc3ccc(OC)cc3)CC2)cn1` (centres undefined): the “Percent Effect” value is listed as -14.61%.

As for `O=C1[C@@H]2CCN(C3CCC3)C[C@@H]2OCCN1Cc1ccncc1`, the “Percent Effect” value came out at -0.008003%.

Take `Cc1ccc2c(c1)C(NC(C)C)CC21CCNCC1.Cl` (centres undefined): the “Percent Effect” value is on record as -5.487%.

In the case of `CCN1CCOCC2(C1)CN(C(=O)c1c(C)noc1C)CCO2` (centres undefined), the “Percent Effect” value was found to be 103.8%.

With `COc1ccc2c(c1)C1(CCNCC1)CC2NC1CC1.Cl.Cl` (centres undefined), the “Percent Effect” value stood at 123.6%.

As for `O=C(c1cccnc1)N1C[C@@H]2CC[C@H](C1)N(Cc1ncc[nH]1)C2`, the “Percent Effect” value is reported as -11.14%.

Regarding `CC(C)OCCNC1(c2ccc(F)cc2)CCOCC1`, the “Percent Effect” value is 3.648%.

Turning to `C[C@@H]1CN(C2CCOCC2)C[C@]12CCN(c1cccnc1)C2=O.O=C(O)C(F)(F)F.O=C(O)C(F)(F)F`, the “Percent Effect” value is given as 17.85%.

With `Cc1cc(CN2C[C@H]3CCC[C@@]3(COCC3CCOCC3)C2)no1.O=C(O)C(F)(F)F`, the “Percent Effect” value was 1.109%.

With `CN1C[C@@H]2COC[C@]2(C(=O)NCc2cccs2)C1`, the “Percent Effect” value is -12.7%.

As to `O=C(O)C(F)(F)F.O=C(O)C(F)(F)F.c1cncc(CO[C@H]2CN(Cc3ccco3)[C@@H]3COC[C@H]23)c1`, the “Percent Effect” value came out at 97.44%.

As to `Cc1nc(N(C)C)nc2c1COCC21CCN(CC2CC2)C1.O=C(O)C(F)(F)F` (centres undefined), the “Percent Effect” value was 103%.

On to `COc1ccc(CC(=O)N2CCN(Cc3ccco3)C[C@@H]2C)cc1OC`, for which the “Percent Effect” value came out at 120.6%.

Turning to `O=C(Nc1ccccc1)C1=NOC2(CCCNC2)C1` (centres undefined), the “Percent Effect” value is listed as -15.15%.

Turning to `Cc1ccc2c(c1)C1(CCNCC1)CC2NCCO.Cl.Cl` (centres undefined), the “Percent Effect” value is given as 90.17%.

Regarding `CC(C)N1CCOCC2(CN(Cc3ccccn3)CCO2)C1.O=C(O)C(F)(F)F.O=C(O)C(F)(F)F.O=C(O)C(F)(F)F` (centres undefined), the “Percent Effect” value is reported as -11.42%.

Regarding `Cc1nc(C)c(CC(=O)N2CCN(CC(C)C)CC2)c(=O)[nH]1`, the “Percent Effect” value was -15.6%.

Regarding `CCCn1nc(C)c(-c2cncn2CC2(N(C)C)CCC(C)CC2)c1C` (centres undefined), the “Percent Effect” value amounted to 117%.

Regarding `Cc1cnc(N2CCC3(CCCCN3C)C2)nc1.O=C(O)C(F)(F)F` (centres undefined), the “Percent Effect” value is -23.72%.

`CNC(=O)[C@H]1C[C@@H]2CN(C(=O)c3ccc(C)nc3)C[C@@H]2N1C(C)C.O=C(O)C(F)(F)F.O=C(O)C(F)(F)F`: the “Percent Effect” value is given as 4.326%.

`Cc1nc(CN2CCO[C@H]3CN(C(=O)Cc4cccs4)C[C@H]32)cs1`: the “Percent Effect” value is given as 2.702%.
